Measured values taken from the supplement of paper PMC12350171.
Where a name gives a salt, the structure may show the parent alone.

The compounds below were run on Haemophilus parainfluenzae (assay: growth AUC normalised to DMSO control (fraction of control); higher = less growth inhibition, active = hit call of the paper). Conditions: 20 µM;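 active = AUC significantly below DMSO controls by Student t-fit with adjusted P under 0.01; inactive = not significantly reduced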.
Method in brief: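 Pathogens passaged twice anaerobically were inoculated at a starting OD578 of 0.01 into pre-reduced mGAM plates with drug at 20 μM and 1% DMSO, sealed with breathable membranes. Haemophilus parainfluenzae medium was supplemented with hemin and NAD. OD578 was read hourly for 24 h, with three biological replicates. Growth-curve AUC was computed by the trapezoidal rule up to the exponential-to-stationary transition and normalised to DMSO controls on the same plate.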

SMILES | growth AUC normalised to DMSO control
CC(=O)OCC(=O)[C@@]12N=C(C)O[C@@H]1C[C@H]1[C@@H]3CCC4=CC(=O)C=C[C@]4(C)[C@H]3[C@@H](O)C[C@@]12C [Deflazacort] | 1.02 (inactive)
CN1CCN(CC(=O)N2c3ccccc3C(=O)Nc3cccnc32)CC1 [Pirenzepine dihydrochloride] | 1.01 (inactive)
O=C1CCc2ccc(OCCCCN3CCN(c4cccc(Cl)c4Cl)CC3)cc2N1 [Aripiprazole] | 0.994 (inactive)
C[C@H](CS)C(=O)N1CCC[C@H]1C(=O)O [Captopril] | 1.05 (inactive)
CC(=O)OCC(=O)[C@@]1(O)[C@H](C)C[C@H]2[C@@H]3CCC4=CC(=O)C=C[C@]4(C)[C@@]3(F)[C@@H](O)C[C@@]21C [Dexamethasone acetate] | 1.03 (inactive)
CC1(C)S[C@@H]2[C@H](NC(=O)[C@H](N)c3ccc(O)cc3)C(=O)N2[C@H]1C(=O)O [Amoxicillin] | 0.0371 (active)
CC1(C)[C@@H](OC(=O)CCC(=O)O)CC[C@]2(C)[C@H]3C(=O)C=C4[C@@H]5C[C@@](C)(C(=O)O)CC[C@]5(C)CC[C@@]4(C)[C@]3(C)CC[C@@H]12 [Carbenoxolone disodium salt] | 0.964 (inactive)
